The source of these data is ChEMBL document CHEMBL3988442, “University of Dundee, Small-Polar-MMV Screening Library” (2021).

Out of some 53,000 compounds screened, about 900 (1.7%) showed an effect of 50% or more. What follows is part of a selection rich in strong results, with near analogues and random picks from the rest.

The assay concerns Mycobacterium tuberculosis. As to the kind of experiment: Cornell - Phenotypic assay to identify agents that inhibit growth of Mycobacterium tuberculosis. It counts as functional. The arrangement: scale not given: direction of the effect not stated beside the values. The conditions noted are these: 10 mM as filed; unlikely as a test dose.
In the case of `CCNC(=O)[C@@H]1CN(Cc2ccccc2)C[C@H]1C(=O)c1ccc(F)cc1`, the “Percent Effect” value is given as 56.73%.
For `CC(C)NC(=O)c1csc(NC2CC2)n1`, the “Percent Effect” value is on record as 29.51%.
`CCc1c(O)nc(SC(C)CC)n(-c2ccccc2)c1=O` (stereo not drawn): the “Percent Effect” value was 96.76%.
For `Cc1csc(CNC(=O)N2CCN(Cc3ccco3)CC2)n1` the value was 5.266%.
For `COC(=O)CNC(=O)CCCn1cnc2ccccc2c1=O` the value was 3.303%; for `O=C(O)c1cc(/C=C/c2cccc3ccccc23)ncn1`, 65.34%; for `c1cnc2[nH]c(C3CCCC3)c(CN3CCOCC3)c2c1`, 24.1%.
For the compound `CCOC(=O)COc1cccc(NC(=O)C2COCCO2)c1` (stereo not drawn), the “Percent Effect” value is recorded as 12.18%.
For `Cc1cc2c(cc1Cl)C=CC1(CCN(C(=O)N3CCOCC3)CC1)O2` the value was 23.79%; for `Cc1ccc(CN(CCCN(C)C)Cc2cnc(N(C)C)nc2)o1.O=C(O)CC(O)(CC(=O)O)C(=O)O`, -2.664%; for `CC(C)c1nnc2sc(CC3CN(Cc4ccccc4)CCO3)nn12` (stereo not drawn), -19.21%.
In the case of `O=C(NCCn1ccnc1)N1CCN(Cc2cccs2)CC1`, the “Percent Effect” value amounted to -4.677%.
Consider `Clc1ccc(Cc2nc(CNCCn3cccn3)cs2)cc1`, for which the “Percent Effect” value is 60.1%.
For the compound `Cc1[nH]/c(=N\C(=O)c2csc(NCC(C)C)n2)sc1C`, the “Percent Effect” value turned out to be 105.2%.
In the case of `Cn1c(CCN2CCN(c3ccc(O)cc3)CC2)nc2ccccc21`, the “Percent Effect” value was found to be 103.8%.
Take `COCC(=O)NCc1cc(=O)n2c(n1)CN(Cc1ccccc1)CCC2.O=C(O)C(F)(F)F`: the “Percent Effect” value was 6.068%.
The result for `CNS(=O)(=O)c1cc(C(=O)NC2CCOc3ccccc32)cc(C)c1C` (stereo not drawn) reads -0.5765%; that for `O=C(NC(CO)CO)c1coc(COc2cccc(F)c2)n1`, -12.31%; that for `CN(Cc1cc2cc(F)ccc2[nH]1)C(=O)C1CC(=O)N(C2CCCC2)C1` (stereo not drawn), 65.9%.
The result for `CN(CC(=O)N(CCC#N)c1ccccc1)C1CCc2ccccc21` (stereo not drawn) reads 6.676%; that for `CCN1CCN(c2nsc(-c3cccnc3)c2C#N)CC1`, 8.063%.
Take `CCn1ccc(CNC(=O)c2cc(OC)cc(OC)c2)n1`: the “Percent Effect” value is 3.102%.
For `CS(=O)(=O)N1CCCC(c2cccc(-c3ccccc3F)n2)C1` (stereo not drawn) the value was 29.33%; for `Cl.c1csc(-c2noc(C3CCCNC3)n2)c1` (stereo not drawn), 9.745%.
Take `CCOc1ccnc(N2CCN(C(=O)c3cccnc3)CC2)n1`: the “Percent Effect” value came out at -18.66%.
In the case of `Cc1c(Cl)cccc1S(=O)(=O)N1CCC2(CC1)OCCS2`, the “Percent Effect” value was determined as 53.55%.
Take `CC(C)OCCCNC(=O)CN1CCN(c2nccs2)CC1`: the “Percent Effect” value came to 4.56%.
The result for `Cc1ccccc1CC1(C(=O)O)CCCN(c2ncnc3[nH]ccc23)C1` (stereo not drawn) reads 8.891%; that for `CCNC(c1ccc(CC)cc1)c1cccnc1` (stereo not drawn), -41.16%.
For `CSCC[C@H](NC(C)=O)c1nc(Cc2ccccc2)n[nH]1`, the “Percent Effect” value was -11.93%.
On to `CCNC(=O)C1(CC2CC(c3ccccc3OC)=NO2)CCOCC1` (stereo not drawn), for which the “Percent Effect” value is listed as -45.09%.
As for `COc1cc(OC)cc(-c2noc(CC(N)c3ccccc3)n2)c1` (stereo not drawn), the “Percent Effect” value is 63.98%.
The result for `CCN(Cc1ccncc1)CC1(O)CCN(C(=O)c2cnn(C)c2)C1` (stereo not drawn) reads -5.524%.
For the compound `O=C(c1cc(C2CCCC2)no1)N1CC(O)C1`, the “Percent Effect” value is reported as 18.4%.
For `CSCC[C@@H](CO)Nc1nc(-c2ccccn2)nc2c1c(C)nn2C` the value was 2.174%; for `CN(C)C(=O)c1ccc2ccc(N3CCN(CC4CC4)CC3)n2c1`, -12.17%; for `COc1cccc(NC(=O)C2CC(=O)n3cnnc3S2)c1` (stereo not drawn), 106.8%.
For the compound `CCCC(=O)N(CCCN1CCOCC1)c1nc2c(F)cccc2s1.Cl`, the “Percent Effect” value worked out at 7.328%.
`CNc1cc(N2CCCC2CNCc2ccc(C)o2)ncn1` (stereo not drawn): the “Percent Effect” value came out at -46.19%.
For `Cc1nc(CN2C(=O)CC[C@@H]3[C@H]2CCN3C2CCOC2)cs1.O=C(O)C(F)(F)F` (stereo partly drawn) the value was 9.813%; for `Cn1cnnc1CN1CCC2(CCCN(C3CCCCC3)C2=O)C1` (stereo not drawn), 8.326%.
The result for `O=C(NCC(Cc1cccc(F)c1)N1CCCC1=O)c1ccc(=O)[nH]n1` (stereo not drawn) reads 14.14%; that for `COC1CCN(C(=O)c2c(Cl)c3ccccc3n2C)CC1`, 49.28%; that for `NC(=O)C(NC(=O)COC1CCCCC1)c1ccccc1` (stereo not drawn), 22.67%.
In the case of `CCCNC(=O)CCNC(=O)N1CCC(=Cc2ccccc2)CC1`, the “Percent Effect” value was -1.003%.
In the case of `Cn1cc(NC(=O)C2CC(=O)N(c3n[nH]c4cccc(F)c34)C2)cn1` (stereo not drawn), the “Percent Effect” value was determined as -30.85%.
The result for `Cc1nc(C)c(C(=O)N2CCc3nnc(C4CCCN4C)n3CC2)s1` (stereo not drawn) reads 53.89%; that for `CNC(=O)[C@@H]1CN(Cc2ccccc2)C[C@H]1C(=O)c1ccc(F)cc1`, 28.54%; that for `Cc1ccc(C)c(S(=O)(=O)CCN2CCCC2Cn2cncn2)c1` (stereo not drawn), 23.02%.
On to `Cc1ncc2c(n1)CCCC2NC(=O)c1ccc(Cn2cccn2)cc1` (stereo not drawn), for which the “Percent Effect” value worked out at -3.537%.
Regarding `Cc1noc(CCCNC(=O)CNC(=O)c2cc3ccccc3[nH]2)n1`, the “Percent Effect” value was 17.25%.
On to `CN(CCS(=O)(=O)c1cc(Cl)ccc1Cl)CC(N)=O`, for which the “Percent Effect” value was 108.8%.
In the case of `Cc1cc(C(C)(O)CNC(=O)C2(C)CCCC2)c(C)o1` (stereo not drawn), the “Percent Effect” value came out at 32.83%.
For `Cc1nn(C)c(Oc2ccccc2)c1CNC1CCCCNC1=O` (stereo not drawn), the “Percent Effect” value worked out at -7.334%.
As to `O=C(N1CCCC(n2cncn2)C1)C1(c2cccc(F)c2)CCCC1` (stereo not drawn), the “Percent Effect” value was -7.361%.
Take `CN(C)S(=O)(=O)c1ccc(-c2nc(C#N)c(NC(C)(C)C)o2)o1.Cl`: the “Percent Effect” value amounted to 104.3%.
The result for `CCc1cnc(CN(C(C)=O)C2CCN(CCc3ccccc3)C2)o1` (stereo not drawn) reads -5.219%.
In the case of `CCc1nnc(CN(C)c2cc(C)nc3c(C)c(C)nn23)o1`, the “Percent Effect” value is on record as -22.97%.
`COc1cc(Oc2ccc(C#N)cn2)ccc1CN1CCCC1`: the “Percent Effect” value amounted to 27.7%.
For `Cc1ccc(S(=O)(=O)NCCNc2cc(-n3cccc3)ncn2)c(C)c1` the value was 53.05%; for `O=C(c1ccc(COc2ccccc2Cl)o1)N1N=CCC1(O)C(F)(F)F` (stereo not drawn), 1.91%; for `Fc1cc(F)cc(CN2CCC(c3cc4ncccc4cn3)CC2)c1`, 48.17%.
Regarding `CC(C)Cn1nc2ccc(S(=O)(=O)N3CCC(C)CC3)cn2c1=O`, the “Percent Effect” value was 2.551%.
With `CCOC(=O)Cn1nnnc1-c1ccccc1`, the “Percent Effect” value turned out to be 99.52%.
Consider `NC(=O)c1ccc(C(=O)N(Cc2ccc(O)cc2)CC2CC2)cc1`, for which the “Percent Effect” value is given as -5.401%.
For `Oc1ccccc1-c1n[nH]c(C2CC2)n1`, the “Percent Effect” value is -27.03%.
As to `c1cnc(N2CCC(c3csc(Nc4cnccn4)n3)CC2)nc1`, the “Percent Effect” value stood at 78.58%.
Turning to `COCCN1CCC(CNC(=O)c2ccnc(-n3ccnc3)c2)CC1`, the “Percent Effect” value is reported as -23.45%.
In the case of `Fc1ccc(C(NCc2nnc(C3CC3)o2)C2CCC2)cc1` (stereo not drawn), the “Percent Effect” value is recorded as 14.86%.
For the compound `CCOCC(O)CN1CCN(C(=O)c2ccc(N(C)C)nc2)CC1` (stereo not drawn), the “Percent Effect” value is listed as 18.97%.
For `COc1cccc(CN2CCCCCC2c2cccc(C)c2)c1O` (stereo not drawn) the value was 84.28%; for `CNC(=O)NC(=O)CN(C)C(c1cccnc1)c1ccc(F)cc1F` (stereo not drawn), 14.91%.
Regarding `Cc1cc(C)n(CCNc2ncnc3c2NC(=O)CN3)n1`, the “Percent Effect” value is 18.99%.
Turning to `COc1ccc(NC(=O)CNc2cccc3c2CCCC3)c(OC)c1`, the “Percent Effect” value was determined as 76.54%.
On to `COc1ccc(CNC(=O)c2ccc(Br)cn2)cc1`, for which the “Percent Effect” value is listed as 8.291%.
Turning to `CCc1cc(NCc2ccccc2CN2CCCC2)n2ncnc2n1`, the “Percent Effect” value is listed as -6.247%.
For `Cc1nn(C)cc1-c1cc(C(F)(F)F)nc(NC2CCCCC2)n1` the value was 22.2%; for `O=S(=O)(NC1CCCCC12OCCO2)c1ccc2c(c1)OCCO2` (stereo not drawn), 44.93%; for `CC(=O)Nc1ccc(Oc2cc(C)nc(C3CCCNC3)c2)cc1.Cl` (stereo not drawn), 31.88%.
`CC(=O)Nc1cc(-c2cccc(F)c2F)n[nH]1`: the “Percent Effect” value was 22.81%.
The result for `O=C(NCCn1cnnc1C1CC1)c1c(O)cc(F)cc1F` reads -13.58%; that for `CC(C)[C@H]1CN(Cc2ccncc2)C[C@@H]1NC(=O)C1(C#N)CCOCC1`, 8.101%; that for `Cn1nc2c(c1NC(=O)c1cccs1)CCC2`, 1.253%.
On to `CCNC(=O)NCc1ccc(-n2ccc(C(F)(F)F)n2)cc1`, for which the “Percent Effect” value is on record as 21.88%.
The result for `COC(=O)c1sccc1S(=O)(=O)N1CCC(Oc2cccnn2)CC1` reads 10.5%; that for `Cn1ncc2c(N3CCN4CCCCC4C3)nc(C3CCCC3)nc21` (stereo not drawn), 27.57%.
With `CN(Cc1ccncc1)c1cncc(Br)c1`, the “Percent Effect” value worked out at -1.215%.
For `CCC1c2ccccc2CCN1CCNS(C)(=O)=O` (stereo not drawn), the “Percent Effect” value was found to be -0.3963%.
With `Cc1ncccc1C(=O)Nc1cccc(C[S+](C)[O-])c1C` (stereo not drawn), the “Percent Effect” value is listed as 11.87%.
The result for `O[C@@H]1CN(c2nc3ccccc3s2)CC[C@H]1c1ccc2c(c1)OCO2` reads 18.1%; that for `CCc1ccc(C(=O)NCCNc2ncccn2)cc1`, -25.5%; that for `CC(C)C(=O)N1CCN(C(=O)c2cc(C(C)C)no2)[C@H]2CS(=O)(=O)C[C@H]21`, 24.89%.
Consider `CN(Cc1nnc(-c2cccs2)o1)C(C(N)=O)c1cccc(F)c1` (stereo not drawn), for which the “Percent Effect” value was found to be 15.31%.
As for `CCc1ccc(N2CCC(NS(=O)(=O)N(CC)CC)CC2)cc1`, the “Percent Effect” value was 14.08%.
`CCNC(=O)N(Cc1cccc(OC)c1)C1CCC(O)CC1` (stereo not drawn): the “Percent Effect” value is reported as 21.75%.
For the compound `Cc1ccnn1CCC(=O)N1CCCC[C@@]2(C)[C@@H]1CCC(=O)N2C`, the “Percent Effect” value is -72.7%.
For the compound `Cn1nc(Br)c2c(NCCNc3ncccn3)ncnc21`, the “Percent Effect” value is 7.21%.
Take `O=C(O)C(F)(F)F.c1cnc(N2CCC3(CC2)CN(CC2CC2)c2ccccc23)nc1`: the “Percent Effect” value came to 32.03%.
